Measurements: PubChem BioAssay (NCATS)
Values joined by “and” are separate entries in the source; they are usually repeats but may differ in a detail not shown here. Identical values can stand only once. Results filed as inconclusive are left out. Entries that show only a call come without a potency. More than one record can exist for a structure, and the calls need not agree. Values without a mark were called inactive. Active and inactive are the calls of the source. The call rests on the fitted dose curve; in most records, active means well fitted curve in the direction sought with a large enough effect; inconclusive means small, poorly fitted or top-dose-only effect, or another doubt; inactive means no such curve, though single readings can be large; an effect the other way counts as inactive or inconclusive.

Experiments:
[1] = system: HaCat; assay: Cytotoxic Profiling of Annotated Libraries Using Quantitative High-Throughput Screening (AID 1296008); details: Five cell lines viability, CellTiter-Glo ATP luminescence, 48-72 h; max response: stronger effect = lower value; further: nearly all actives have a fitted effect of over 60% in size; further: potency means the concentration at half of the fitted maximal effect
In short: (§1)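 Cytotoxicity was measured as CellTiter-Glo ATP luminescence, read after 10 min at room temperature. Compound treatment of the cells lasted 48 or 72 hr at 37 degrees Celsius in a qHTS format.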

[2] = system: KB-3-1; assay: as above; details: Five cell lines viability, CellTiter-Glo ATP luminescence, 48-72 h; max response: stronger effect = lower value
In short: as §1

[3] = system: NIH3T3; assay: as above; details: Five cell lines viability, CellTiter-Glo ATP luminescence, 48-72 h; max response: stronger effect = lower value
In short: as §1

[4] = system: MCC-13; assay: qHTS assay to identify novel small-molecules to repurpose for Merkel cell carcinoma treatment (AID 1296009); details: MCC and control cell lines, CellTiter-Glo viability, 72 h; series mostly up to 46 µM; further: nearly all actives have a fitted effect of over 60% in size; further: potency means the concentration at half of the fitted maximal effect
In short: (§2)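 Cell viability, measured as CellTiter-Glo luminescence, was normalized between DMSO and no-cell wells. The cells had been exposed to 8- or 11-point compound dilutions for 72 hr at 37 degree celsius.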

[5] = system: MCC-26; assay: as above; details: MCC and control cell lines, CellTiter-Glo viability, 72 h; series mostly up to 46 µM
In short: as §2

[6] = system: MKL-1; assay: as above; details: MCC and control cell lines, CellTiter-Glo viability, 72 h; series mostly up to 46 µM
In short: as §2

[7] = system: MKL-2; assay: as above; details: MCC and control cell lines, CellTiter-Glo viability, 72 h; series mostly up to 46 µM
In short: as §2

[8] = system: NIH3T3; assay: as above; details: MCC and control cell lines, CellTiter-Glo viability, 72 h; at 44.8 µM (top of the series) unless noted
In short: as §2

[9] = system: UISO; assay: as above; details: MCC and control cell lines, CellTiter-Glo viability, 72 h; series mostly up to 46 µM
In short: as §2

[10] = system: WaGa; assay: as above; details: MCC and control cell lines, CellTiter-Glo viability, 72 h; series mostly up to 46 µM
In short: as §2

[11] = system: HACAT; assay: as above; details: MCC and control cell lines, CellTiter-Glo viability, 72 h; at 44.8 µM (top of the series) unless noted
In short: as §2

[12] = system: C33A; assay: Primary qHTS to identify gynecologic anti-cancer compounds using libraries of approved drugs and bioactive compounds (AID 1345084); details: Gynecologic cancer cell panel viability, ATPlite luminescence, 48 h; series mostly up to 57.5 µM; further: nearly all actives have a fitted effect of over 55% in size
In short: (§3)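 Five-point cytotoxicity, 48 h drug exposure at 37 C, 5% CO2, on cells seeded 16 h beforehand. ATP content read by ATPlite luminescence.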

[13] = system: CASKI; assay: as above; details: Gynecologic cancer cell panel viability, ATPlite luminescence, 48 h; series mostly up to 57.5 µM
In short: as §3

[14] = system: Es-2; assay: as above; details: Gynecologic cancer cell panel viability, ATPlite luminescence, 48 h; series mostly up to 57.5 µM
In short: as §3

[15] = system: HeLa; assay: as above; details: Gynecologic cancer cell panel viability, ATPlite luminescence, 48 h; series mostly up to 57.5 µM
In short: as §3

[16] = system: Hek293T; assay: as above; details: Gynecologic cancer cell panel viability, ATPlite luminescence, 48 h, control line for the selectivity index; series mostly up to 57.5 µM
In short: as §3

[17] = system: JEG-3; assay: as above; details: Gynecologic cancer cell panel viability, ATPlite luminescence, 48 h; series mostly up to 57.5 µM
In short: as §3

In the case of `Cc1nnc(C(C)C)n1C1C[C@H]2CC[C@@H](C1)N2CC[C@H](NC(=O)C1CCC(F)(F)CC1)c1ccccc1` (stereo partly specified), the max response [1] is reported as 3.6%, the max response [2] is reported as 3.29% and the outcome [3] is reported as “inactive”. The Potency [4] was “inactive”, the Potency [5] was “inactive” and the Potency [6] was “inactive”. The Potency [7] was “inactive”, the outcome [8] was “inactive” and the Potency [9] was “inactive”. The Potency [10] was “inactive”.

With `N#CC1(c2ccc(NC(=O)c3cccnc3NCc3ccncc3)cc2)CCCC1` the outcome [1] was “inactive”, the max response [2] was -11.6% and the max response [3] was -15.9%. The outcome [11] was “inactive”, the Potency [4] was “inactive” and the Potency [5] was “inactive”. The Potency [6] was “inactive”, the Potency [7] was “inactive” and the Potency [9] was “inactive”. For the same molecule, the Potency [10] was “inactive”.

For `C[C@H](NC(=O)C(=O)Nc1ccccc1C(C)(C)C)C(=O)N[C@@H](CC(=O)O)C(=O)COc1c(F)c(F)cc(F)c1F`, the outcome [1] was “inactive”, the outcome [2] was “inactive” and the outcome [3] was “inactive”. The outcome [11] was “inactive”, the Potency [6] was 20.9 µM (active) and the Potency [7] was 16.6 µM (active). The outcome [8] was “inactive”.

In the case of `CC1(C)CCC2=C(O1)c1ccccc1C(=O)C2=O`, the outcome [1] is reported as “inactive”, the max response [2] is reported as 7.27% and the outcome [11] is reported as “inactive”. For the same molecule, the Potency [5] was “inactive” and the Potency [10] was 26.4 µM (active).

For `C[C@]12CC[C@@H]3c4ccc(O)cc4C[C@@H](CCCCCCCCCS(=O)CCCC(F)(F)C(F)(F)F)[C@H]3[C@H]1CC[C@H]2O` (stereo partly specified), the max response [1] was 0.837%, the max response [2] was 4.81% and the outcome [3] was “inactive”. The Potency [4] was “inactive”, the Potency [5] was “inactive” and the Potency [6] was “inactive”. For the same molecule, the Potency [7] was “inactive”, the outcome [8] was “inactive” and the Potency [10] was “inactive”.

In the case of `CC(C)=CC[C@@H](O)C1=CC(=O)c2c(O)ccc(O)c2C1=O`, the outcome [1] is reported as “inactive”, the max response [2] is reported as 6.3% and the max response [3] is reported as 4.11%. For the same molecule, the outcome [11] was “inactive”, the Potency [4] was “inactive” and the Potency [5] was “inactive”. For the same molecule, the Potency [7] was 20.9 µM (active), the Potency [9] was “inactive” and the Potency [10] was 23.5 µM (active).

In the case of `C=C1C(=O)OC2C=C(C)CCC=C(C)CCC12` (stereo unspecified), the outcome [1] is reported as “inactive”, the max response [2] is reported as 2.36% and the outcome [11] is reported as “inactive”. For the same molecule, the Potency [4] was “inactive”, the Potency [6] was “inactive” and the Potency [9] was “inactive”.

`O=c1c(-c2ccc(O)cc2)coc2cc(O[C@@H]3O[C@H](CO)[C@H](O)[C@H](O)[C@H]3O)ccc12` was tested, and the max response [1] was -4.86%, the outcome [2] was “inactive” and the max response [3] was 1.51%. The Potency [4] was “inactive”, the Potency [6] was “inactive” and the Potency [7] was “inactive”. For the same molecule, the Potency [9] was “inactive” and the Potency [10] was “inactive”.

For `NC(=O)c1cccc(-c2cc(Nc3ccc(OC(F)(F)F)cc3)ncn2)c1`, the outcome [1] was “inactive”, the max response [2] was -13.5% and the max response [3] was 0.478% and -10.9%. For the same molecule, the outcome [11] was “inactive”, the Potency [4] was “inactive” and the Potency [5] was “inactive”. The Potency [6] was “inactive”, the Potency [12] was “inactive” and the Potency [13] was “inactive”. The Potency [14] was “inactive”, the Potency [15] was “inactive” and the Potency [16] was “inactive”. The Potency [17] was “inactive”.

`O=C1c2c(O)cc(O)cc2O[C@H](c2cc(O)c(O)c(O)c2)[C@H]1O` showed a max response [1] of -8.4%, a max response [2] of 4.36% and a max response [3] of 4.33%. For the same molecule, the Potency [4] was “inactive”, the Potency [5] was “inactive” and the Potency [9] was “inactive”. For the same molecule, the Potency [10] was 2.35 µM (active).

In the case of `C[C@@H]1CCN(C(=O)CC#N)C[C@H]1N(C)c1ncnc2[nH]ccc12`, the Potency [1] is reported as 8.33 µM (active), the max response [2] is reported as -5.04% and the max response [3] is reported as -18.3%. For the same molecule, the Potency [4] was “inactive”, the Potency [5] was “inactive” and the Potency [6] was “inactive”. For the same molecule, the Potency [7] was “inactive”, the Potency [9] was “inactive” and the Potency [10] was “inactive”.

`COc1ccc(-c2coc3cc(O)cc(O)c3c2=O)cc1` was tested, and the max response [1] was 1.1%, the outcome [2] was “inactive” and the outcome [3] was “inactive”. The Potency [4] was “inactive”, the Potency [5] was “inactive” and the Potency [6] was “inactive”. The Potency [7] was “inactive”, the outcome [8] was “inactive” and the Potency [9] was “inactive”. The Potency [10] was “inactive”.

In the case of `COC(=O)N[C@H](C(=O)N1CCC[C@@H]1c1ncc(-c2ccc(-c3ccc(-c4cnc([C@@H]5CCCN5C(=O)[C@@H](NC(=O)OC)C(C)C)[nH]4)cc3)cc2)[nH]1)C(C)C`, the outcome [1] is reported as “inactive”, the max response [2] is reported as 1.64% and the max response [3] is reported as 2.81%. For the same molecule, the outcome [11] was “inactive”, the Potency [4] was “inactive” and the Potency [6] was “inactive”. For the same molecule, the Potency [7] was “inactive”, the Potency [9] was “inactive” and the Potency [10] was “inactive”.

`CCS(=O)(=O)N1CC(CC#N)(n2cc(-c3ncnc4[nH]ccc34)cn2)C1` was tested, and the Potency [1] was 5.17 µM (active), the max response [1] was -22.3% and the Potency [4] was “inactive”. For the same molecule, the Potency [5] was “inactive”, the Potency [6] was “inactive” and the Potency [7] was “inactive”. For the same molecule, the Potency [9] was “inactive”, the Potency [10] was “inactive” and the Potency [12] was “inactive”. The Potency [13] was “inactive”, the Potency [14] was “inactive” and the Potency [15] was “inactive”. For the same molecule, the Potency [16] was “inactive” and the Potency [17] was “inactive”.
